Reference: PubChem BioAssay AID720517 (National Center for Advancing Translational Sciences (NCATS), 2013)
Inconclusive results are not listed. Entries that show only a call come without a potency. Active and inactive are the calls of the source. The call rests on the fitted dose curve; in most records, active means well fitted activation curve with a large enough effect; inconclusive means small, poorly fitted or top-dose-only effect; inactive means flat fitted curve, though single readings scatter.

Test: qHTS for Inhibitors of Cell Surface uPA Generation: FP59 Counterscreen for Cherry-picked Compounds
Details: FP59 anthrax toxin cytotoxicity counterscreen, cells; series mostly up to 115 µM

SMILES | Potency
COc1ccc(CNCCC2(C(C)C)CCOC(C)(C)C2)cc1 (stereo not given) | inactive
Cc1c(C(=O)N(Cc2ccccc2Cl)C2CCS(=O)(=O)C2)oc2ccccc12 (stereo not given) | inactive
CCN(CC)S(=O)(=O)c1cc(NC(=O)COC(=O)C2CCC2)ccc1C | inactive
CNS(=O)(=O)c1cc(-c2nnc(Nc3ccc(CC(N)=O)cc3)c3ccccc23)ccc1C | inactive
CC1Cc2nc(SCC(=O)Nc3ccc4c(c3)OCO4)n(-c3ccc(F)cc3)c(=O)c2S1 (stereo not given) | inactive
COC(=O)C1C(=O)c2c([nH]c(C(=O)OC3CCCCC3)c2C)CC1C (stereo not given) | inactive
CC1CC(=O)Nc2ccccc2N1C(=O)Cn1cnc2ccc(Br)cc2c1=O (stereo not given) | inactive
COC(=O)Cc1c(C)c2ccc(OCC(=O)N3CCCC(C)C3)c(C)c2oc1=O (stereo not given) | inactive
Cc1ccc(S(=O)(=O)Nc2nc(C)cc(N/N=C/c3ccc(O)cc3)n2)cc1 | inactive
COC(=O)/C(C#N)=C\c1c(OC)[nH]c2ccccc12 | inactive
COC(=O)/C(C#N)=C/c1c(N2CCN(c3ccccc3)CC2)nc2c(C)cccn2c1=O | inactive
CC1=C(C(=O)OCc2ccccc2)C(c2cccc([N+](=O)[O-])c2)NC(=O)N1 (stereo not given) | inactive
COC(=O)[C@H](CC(C)C)N(Cc1ccccc1)S(=O)(=O)N(Cc1ccc(OC)cc1)[C@@H](CC(C)C)C(=O)OC | inactive
CC1(C)Oc2ccc3ccc(=O)oc3c2[C@@H](O)[C@H]1O | inactive
COc1ccc2[nH]cc(S(=O)(=O)c3ccc(C(C)C)cc3)c(=O)c2c1 | inactive
CC(C(=O)Nc1nccs1)c1ccc([N+](=O)[O-])cc1 (stereo not given) | inactive
CCCS(=O)(=O)c1ccc(COC(=O)Cc2ccc([N+](=O)[O-])cc2)cc1 | inactive
C/C=C/C(=O)Nc1cccc(C2=NOC3(C2)C[C@@H](C(N)=O)N(C(=O)c2cc([N+](=O)[O-])cc([N+](=O)[O-])c2C)C3)c1 (stereo not given in full) | inactive
CCc1ccc(S(=O)(=O)NCCc2cn3cccc(C)c3n2)s1 | inactive
COCc1c(C(=O)Nc2nc(C)cs2)oc2ccccc12 | inactive

SMILES | Potency
COc1cccc(CC(=O)n2nc(N)c3cc4ccc(OC)cc4nc32)c1 | inactive
CC1(CC(=O)N/N=C/c2cc(Br)c(O)cc2O)OCCO1 | inactive
CCn1c(=O)cc(C(=O)OC)sc1=Nc1ccc(F)c(F)c1 | inactive
C=CCNC(=S)NCC=C | inactive
COC(C[C@H](O)[C@H](C)[C@@H](O)COCc1ccccc1)OC | inactive
Cc1ccc(S(=O)(=O)N2CCOCC2)cc1NC(=O)CSc1nc(N)cc(N)n1 | inactive
Cn1nc(N2CCN(S(=O)(=O)c3ccccc3)CC2)c(=O)n(C)c1=O | inactive
CC(=O)n1cc(/C=N/NC(=O)c2ccc([N+](=O)[O-])cc2)c2ccccc21 | inactive
CSCC[C@H](NC(=O)[C@H](Cc1ccccc1)n1c(=O)[nH]c2ccccc2c1=O)C(=O)N1CCC[C@H]1C(=O)O | inactive
COc1cccc(C(=O)NCC(c2ccco2)N2CCc3ccccc3C2)c1 (stereo not given) | inactive
CCNC(=S)NNC(=O)c1ccncc1 | inactive
Cc1ccc(N2C(=O)CC(N3CCN/C3=C3\CC/C(=C\c4ccccc4)C3=O)C2=O)cc1 (stereo not given) | inactive
Cc1ccc(/C=C/C(=O)O)cc1S(=O)(=O)N1CCc2ccccc21 | inactive
CN(Cc1ccc(C(C)(C)C)cc1)C(=O)Cc1ccc(S(=O)(=O)N2CCOCC2)s1 | inactive
CC1CCCC(NC(=O)CNC(=S)N(Cc2ccccc2)Cc2cccs2)C1C (stereo not given) | inactive
Cn1c(SCC(=O)NCCc2ccccc2)ncc(C(=O)Nc2ccc(F)cc2)c1=O | inactive
COc1ccc(C2NC(=O)CCC2[N+](=O)[O-])c(OC)c1OC (stereo not given) | inactive
CC(C)c1ccc(C2/C(=C(\O)c3ccc4c(c3)OCCO4)C(=O)C(=O)N2CCN2CCOCC2)cc1 (stereo not given) | inactive
N#CCCN(C(=O)COC(=O)c1ccc2c(c1)NC(=O)CS2)c1ccc2c(c1)OCCO2 | inactive
Cn1cnc([N+](=O)[O-])c1Sc1ccc(Br)cc1 | inactive
